Bioassay records (PubChem BioAssay)
An excerpt weighted towards active compounds, which were near 10% of everything screened.
BAZ2B block = qHTS Assay for Inhibitors of BAZ2B | Bromodomain adjacent to zinc finger domain protein 2B (Homo sapiens), Q9UIF8 | AlphaScreen BAZ2B-H3K14Ac peptide displacement | Potency, µM (series often up to 114 µM), for inactives: at the top dose activity change, negative = inhibition, actives largely listed as inhibitors | 360,000 compounds, 4.4% hits | AID 504333, 2011; note: % is set by controls: 0 for no effect and ±100 for the full control effect; nearly all actives have a fitted effect of over 60% in size
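Complex of BAZ2B and biotin-H3K14Ac (50 nM apiece) forms over 30 min at RT, then faces library compounds up to 110 uM for another 30 min; AlphaScreen beads added, 20 min dark incubation, luminescence read.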
GLS inh = qHTS for Inhibitors of Glutaminase (GLS); Glutaminase kidney isoform, mitochondrial (Homo sapiens), O94925; GLS enzymatic activity, qHTS titration; Potency, µM (titrated, usually from 45.5 µM), inactives show top-dose activity change, negative = inhibition, usual class: inhibitors; 410,000 compounds, 0.21% hits; note: % is set by controls: 0 for no effect and ±100 for the full control effect
Target sequence (O94925 whole entry, looked up, canonical isoform): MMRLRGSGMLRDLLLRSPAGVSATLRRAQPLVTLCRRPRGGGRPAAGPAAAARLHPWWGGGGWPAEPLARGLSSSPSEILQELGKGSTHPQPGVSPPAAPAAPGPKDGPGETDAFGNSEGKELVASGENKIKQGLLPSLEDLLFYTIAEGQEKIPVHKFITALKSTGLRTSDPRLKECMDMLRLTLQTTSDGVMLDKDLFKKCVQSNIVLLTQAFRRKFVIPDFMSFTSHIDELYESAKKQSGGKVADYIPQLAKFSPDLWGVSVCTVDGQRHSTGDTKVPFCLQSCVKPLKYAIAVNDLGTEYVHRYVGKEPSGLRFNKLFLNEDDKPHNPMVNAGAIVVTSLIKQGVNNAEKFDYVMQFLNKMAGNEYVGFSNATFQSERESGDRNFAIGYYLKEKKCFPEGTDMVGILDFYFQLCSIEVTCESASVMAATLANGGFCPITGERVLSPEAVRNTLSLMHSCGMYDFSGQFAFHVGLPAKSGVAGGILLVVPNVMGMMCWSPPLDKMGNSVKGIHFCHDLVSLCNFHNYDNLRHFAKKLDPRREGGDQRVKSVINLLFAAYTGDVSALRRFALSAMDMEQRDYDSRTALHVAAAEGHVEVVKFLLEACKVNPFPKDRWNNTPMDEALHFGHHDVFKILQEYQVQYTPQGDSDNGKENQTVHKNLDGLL
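Assay buffer: 45 mM KH2PO4 pH 8.2, 0.02% Tween-20. hKGA acts on L-glutamine (1 mM solution added); product glutamate is reported by an oxidase/peroxidase Amplex Red coupling, with fluorescence taken at baseline and 30 min.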
HP1b chromo inh = HTS for Inhibitors of HP1-beta Chromodomain Interactions with Methylated Histone Tails. Chromobox protein homolog 1 (Homo sapiens), P83916. AlphaScreen HP1-beta / biotin-H3K9me3 peptide binding. Potency, µM (top dose mostly 114 µM), without a hit: at the top dose activity change, negative = inhibition, usual class: inhibitors. 390,000 compounds, 0.56% hits; note: nearly all actives have a fitted effect of over 70% in size
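Compound inhibition of the preformed complex between 50 nM HP1-beta and 50 nM biotinylated H3K9me3 peptide was read by AlphaScreen. Buffer was PBS pH 7.4 with 0.01% Tween-20. Incubations ran 30 min at room temperature, with 10 ug/mL donor/acceptor beads.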
JMJD2A Tudor inh = qHTS Assay for Inhibitors of JMJD2A-Tudor Domain; Lysine-specific demethylase 4A (Homo sapiens), O75164; 390,000 compounds, 4.4% hits; AID 504339, 2011; Potency, µM (top dose mostly 114 µM), for the others: at the top dose activity change, negative = inhibition, usual class: inhibitors; AlphaScreen JMJD2A-Tudor / H3K4me3 peptide binding; note: % is set by controls: 0 for no effect and ±100 for the full control effect; nearly all actives have a fitted effect of over 50% in size
G9a inh = qHTS Assay for Inhibitors of Histone Lysine Methyltransferase G9a; 350,000 compounds, 8.8% hits; G9a H3K9 monomethylation, AlphaScreen, 2 h; Potency, µM (top dose mostly 102 µM), without a hit: at the highest dose activity, negative = inhibition, hits mostly inhibitors; note: % is set by controls: 0 for no effect and ±100 for the full control effect; nearly all actives have a fitted effect of over 75% in size
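Enzyme 20 nM + cpd, 15 min RT; add b-H3K9 pep 500 nM / SAM 20 uM; 2 h RT; anti-H3K9me1 Ab 0.5 ug/mL + SA donor / anti-rabbit acceptor beads 20 ug/mL each, 10 min; AlphaScreen read.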
Active calls of the source: *; ? = inconclusive; nt = no result given; ! = repeats disagree; [ ] = another dose, or the depositor's remark. Calls come from the whole dose curve; as a rule, active = well fitted curve in the direction sought with a large enough effect; inconclusive = small, poorly fitted or top-dose-only effect, or another doubt; inactive = no such curve, though single readings can be large; an effect the other way counts as inactive or inconclusive. Potency is the fitted concentration of half-maximal effect.

SMILES	BAZ2B block	GLS inh	HP1b chromo inh	JMJD2A Tudor inh	G9a inh
Cc1cccn2c(=O)c3cc(C(=O)NCc4ccccc4)c(=N)n(CCCN4CCOCC4)c3nc12	nt	-3%	17%	-26%	nt
Clc1ccc(OCCCc2nc(-c3ccncc3)no2)c(Cl)c1	40%	-10%	160%	32%	nt
CC1(OC(=O)CCc2ccccc2)C(=O)C=C2C=C3CCCN3C=C2C1=O (centres undefined)	56µM*	-20%	-9%	56µM*	-39%[59 µM]
Oc1ccc(Br)cc1CNc1ccccn1	4%	-2%	6%	-20%[11.4 µM]	23%
Cc1nc(N=Nc2cc(S(=O)(=O)O)c3cc([N+](=O)[O-])cc(S(=O)(=O)O)c3c2)c(COP(=O)(O)O)c(C=O)c1O	nt	nt	nt	nt	3.5µM*
Oc1ccc(/C=N/Nc2ncc(Br)cn2)c(O)c1	14µM*	24%	15%	?	49%[59 µM]
COc1ccccc1OCCCSc1nc(-c2ccc(C(C)(C)C)cc2)nc2cc(=O)[nH]n12	?	-13%	2.2µM*	50µM*	-2%[59 µM]
CC1(C)Cc2ccccc2C(/C(=N\Nc2cccc(Cl)c2)C(N)=O)=N1	25µM*	-15%	?	35µM*	?
Cc1c(C(=O)NCC(c2ccco2)N(C)C)oc2c(Cl)cccc12 (centres undefined)	50µM*	4%	?	?	50µM*
O=C(Nc1ccc(Br)cc1)c1cccnc1N1CCCCC1	6%	-2%	69%	32%	?
CCCC(C(=O)Nc1cc(C)c(Cl)cc1OC)N1Cc2ccccc2C1=O (centres undefined)	-11%	-2%	14%	-12%	-1%[59 µM]
CCCn1c(N)c(C(=O)CN(C)CC(=O)Nc2ccc(C)cc2)c(=O)[nH]c1=O	9%	-10%	33%	22µM*	45µM*
O=C(Nc1ccc(N2CCCC2)cc1)c1cc(Br)ccc1Cl	-34%	9%	5%	?	8.9µM*
COc1cn(-c2ccccc2)nc1C(=O)Nc1ccc(C)cc1Cl	79µM*	-3%	23%	?	?
O=C(COC(=O)CCC(=O)c1ccc(Cl)cc1)NCc1ccco1	nt	-5%	-14%	?	50µM*
CSc1oc(-c2ccccc2)nc1S(=O)(=O)c1ccc(F)cc1	8%	-4%	58%	14%	40µM*
CCCc1cc(=O)[nH]c(Nc2ccc(N3CCCCC3)cc2)n1	50µM*	63%	?	50µM*	8.9µM*
N#CC1=C(SCC(=O)c2cc3ccccc3oc2=O)NC(=O)C(C#N)C12CCCC2 (centres undefined)	-3%	13%	-2%	-17%	?
COc1cc(CNc2ccc(O)cc2)cc(Br)c1OCc1ccccc1F	?	26%	?	?	11µM*
CC(=O)N(CCc1cccc(C)c1)Cc1cc2cc(C)ccc2[nH]c1=O	1%	3%	36%	-6%	nt
COC(=O)c1ccc(Nc2nc(N3CCOCC3)nc(N3CCOCC3)n2)cc1	-23%	8%	36%	?	?
Cc1ccc(NC(=O)CSc2ccc(C(N)=O)cc2[N+](=O)[O-])cc1C	-15%	?	6%	14µM*	-28%
Cc1nc2ccc(NC(=O)c3cc(Cl)ccn3)cc2s1	79µM*	-2%	19%	-34%	45µM*
C=CCCC(=O)Nc1nc(C)c(-c2csc(Nc3cc(OC)ccc3OC)n2)s1	50µM*	12%	?	35µM*	10µM*
COc1ccc(CC(=O)N(C)Cc2cccc(F)c2)cc1S(=O)(=O)N1CCOCC1	7%	7%	13%	-12%	11%[2.33 µM]
SMILES	BAZ2B block	GLS inh	HP1b chromo inh	JMJD2A Tudor inh	G9a inh
CC(C)Oc1ccc(CC(=O)NNC(=S)Nc2ccccc2)cc1	0%	14%	39%	-8%	nt
CC(/C=N/N1CCN(c2ccccc2)CC1)=C\c1ccco1	-34%[57.1 µM]	32%	-17%	-31%	-21%
O=C1c2cccc([N+](=O)[O-])c2C(=O)N1CCO	-12%	-2%	55%	6%	-37%
CCOC(=O)N1CCC(NC(=O)CCC(=O)N2CC(C)Oc3ccccc32)CC1 (centres undefined)	-3%	11%	37%	-7%	-14%
C/C=C\C=C/C(=O)Nc1cccc(C2=NOC3(C2)C[C@@H](C(N)=O)N(C(=O)/C=C/CC)C3)c1 (some centres undefined)	-17%	-23%	?	?	?
COc1ccc(C)cc1NCc1cc(=O)oc2cc(-c3ccccc3)c(O)cc12	5%	11%	19%	-13%	-7%
Cc1cccc(O)c1C	nt	16%	21%	-18%	nt
CCOC(=O)C1=C(C)NC(=O)NC1c1ccco1 (centres undefined)	79µM*	0%	-6%	?	-13%[12.7 µM]
CC1=C(c2ccc(C)cc2)S(=O)(=O)N(Cc2ccc(C(=O)NCc3ccccc3)cc2)C1=O	-16%	-11%	?	-28%	-3%[59 µM]
CC(=O)Nc1ccc(NS(=O)(=O)c2ccc(Cl)s2)cc1	-21%	10%	31%	-13%	24%[12.7 µM]
O=C(Nc1cccc([N+](=O)[O-])c1)c1ccc(N2CCCC2=O)cc1	-5%	1%	26%	-2%	3%
COC1CCCCC1Nc1cc(C)cc(C)c1 (centres undefined)	35µM*	-1%	18µM*	18µM*	14µM*
COC(=O)C1=C(C)N(C)C(=O)/C1=C\c1ccco1	?	-3%	-7%	-22%	-8%[59 µM]
Cc1ccc(S(=O)(=O)NCC(c2ccccc2)N2CCCCC2)cc1 (centres undefined)	2%	4%	17%	1%	nt
Cc1ccc(NC(=O)CN2CCC(Cc3ccccc3)CC2)cc1S(=O)(=O)N(C)C	40µM*	1%	?	18µM*	8.9µM*
O=C(O)c1ccc(COc2ccccc2/C=C2/NC(=O)N(c3cccc(Cl)c3)C2=O)cc1	79µM*	14%	?	?	-15%[59 µM]
